Screening results (PubChem BioAssay)
The list is a sample of the results.
aSyn UTR act: Activators via SNCA 5'UTR binding, MLPCN | AID 1814, 2009 | alpha-synuclein 5'UTR reporter, activators screen | activity score, % (tested at 7.5 µM), hits read low | 7.1% of 300,000 active; in the data active means activity score below about -60%
Active calls of the source: *.

SMILES	aSyn UTR act
CCN(CC)S(=O)(=O)c1cccc(C(=O)Nc2cccc(C)c2)c1	-124*
c1cc(-c2noc(CCC3CCCC3)n2)ccn1	-79*
COc1ccc(C(=O)Nn2cnc3ccccc3c2=O)c(OC)c1	-88*
CCNC(=O)O/N=C(\C)c1sc(-c2ccccc2)nc1C	-134*
CC(=O)c1ccc(N/N=C(/C(N)=O)C2=NC(C)(C)Cc3ccccc32)cc1	56
CN(C)c1ccc(/C=C/c2nc3ccccc3c(=O)[nH]2)cc1	87
O=C(Nc1ccc([N+](=O)[O-])cc1)c1ccc(Cn2cc([N+](=O)[O-])cn2)cc1	79
Fc1cc(F)c2nc(N3CCCCC3)sc2c1	-98*
Cc1ccc(-c2cc(-c3ccc(F)cc3)nc(N)c2C#N)o1	63
C=CCNC(=S)N/N=C(\C)c1ccccn1	86
CCS(=O)(=O)c1nnnn1-c1ccccc1S(C)(=O)=O	-174*
COc1cccc(OCc2nnc(-c3cccs3)o2)c1	-142*
O=C(CCC1CCCCC1)Nc1nccs1	-62*
O=C(Nc1ccc(NC(=O)c2cc3ccccc3o2)cc1)c1ccc2c(c1)OCCO2	71
COc1cccc2oc3ccc(C#Cc4ccccn4)cc3c(=O)c12	-71*
CCOC(=O)C1=C(CSc2nc(-c3ccccc3)ccc2C#N)OC(N)=C(C#N)C1c1ccccc1 (stereo not given)	-103*
O=C(Nc1sc2c(c1C(=O)O)CCCCC2)c1cccs1	-80*
C=CCNc1ncnc2c1[nH]c1ccc(Cl)cc12	-197*
CCc1nc2c(c(=O)c3ccccc3n2C)c(=O)n1CCc1ccc(OC)cc1	74
Cc1cc(C)c(OCC(=O)Nc2ccc3c(c2)OCO3)cc1C	-112*
COc1cc(/C=N/n2cnnc2)ccc1OCc1ccccc1	-72*
Nc1nc(-c2ccc3c(c2)OCCO3)cs1	-86*
Cc1ccc(S(=O)(=O)N2CCCCC2)cc1NC(=O)c1ccc2ccccc2n1	-122*
O=C(NCc1ccccc1)c1c(Cl)nc(Cl)c(Cl)c1Cl	99
CCn1cc(SCC(=O)N2CCOCC2)c2ccccc21	-114*
SMILES	aSyn UTR act
Cc1nc2ccc(NC(=O)Cc3c(F)cccc3Cl)cc2s1	-126*
COc1cccc(/C=N/Nc2nc(Nc3ccc([N+](=O)[O-])cc3)nc(N3CCCC3)n2)c1O	65
Cc1cc(=O)oc2cc(OCC(=O)Nc3ccc(N4CCC(C)CC4)cc3)ccc12	-70*
CN(C)S(=O)(=O)c1cccc(C(=O)Nc2ccc3c(c2)CCC3)c1	-115*
C/C(=N/N1CCN(c2ccccc2)CC1)c1cccc([N+](=O)[O-])c1	-70*
O=C1OCCC1Sc1nnc(-c2ccc(Cl)cc2Cl)o1 (stereo not given)	90
O=C(O)c1cc(N/N=C/C=C/c2ccccc2)ccc1Cl	-179*
O=C(c1ccc([N+](=O)[O-])o1)N1CCc2ccccc2C1	-103*
Cc1cc(NC(=O)c2ccc(NC(=O)C(C)C)cc2)no1	-62*
CN(c1ccc(C(=O)Nc2nccs2)cc1)S(=O)(=O)c1ccccc1	-104*
O=C(Nc1cccc(-c2csc(Nc3ccccc3)n2)c1)c1ccccc1	-142*
CCC1=NN2C(=N)/C(=C\c3ccc(OCCOc4ccccc4)c(OC)c3)C(=O)N=C2S1	-125*
CN(C)CCCN(C(=O)c1ccc2c(c1)OCCO2)c1nc2ccc(Cl)cc2s1	-133*
NNC(=O)c1oc2nc(-c3ccco3)cc(-c3ccco3)c2c1N	-62*
Cc1cc2nc(N)sc2cc1C	-64*
Oc1cccc(Nc2ncnc3c2oc2ccccc23)c1	-134*
COc1ccc(NC(=O)Nc2ccc(F)c(Cl)c2)cc1	-140*
CCOC(=O)C1CCN(C(=O)c2cc(COc3ccc(OC)c4ccccc34)on2)CC1	-124*
CCN(CC)c1ccc(NC(=S)NC(=O)c2cccs2)cc1	-156*
COc1ccc(C(=O)N=c2sc3ccccc3n2C)cc1	-193*
COc1ccc(NC(C)C(=O)N/N=C/c2ccccc2OCc2ccc(Br)cc2)cc1 (stereo not given)	-77*
Cc1cc2ccccn2c1C(=O)Nc1ccc(Cl)cc1	-117*
COc1ccc(NC(=O)Nc2ccc(Br)cn2)cc1OC	-69*
CN(C)/C=C1\Oc2ccc3ccccc3c2C1=O	-116*
NNC(=O)c1cccc(COc2cccc(Br)c2)c1	-86*
SMILES	aSyn UTR act
C/C(=N\NC(=S)NCc1ccccc1)c1ccccc1F	-70*
Cc1cc(NC(=O)CSc2ccc(-c3ccc(Br)cc3)nn2)no1	-67*
COc1ccc2c(c1)O/C(=C\c1ccccc1C)C2=O	-131*
Cc1cccc(-c2cnn(-c3cccc([N+](=O)[O-])c3)c2N)c1	-75*
Cc1ccc(N=Nc2c(C)[nH]n(-c3ccccc3)c2=O)c(C)c1	-78*
COC(=O)C1=C(NC(=O)c2ccc(C)c(C)c2)CCS1	-76*
CCOC(=O)c1ccc(-c2ccc(C=O)o2)cc1	-146*
Cc1cccc(-n2cnc(C(=O)N/N=C/c3ccccc3)c2)n1	-78*
O=C(Nc1ccc(S(=O)(=O)NC2=NCCCCC2)cc1)c1ccc([N+](=O)[O-])s1	-66*
CN(C(=O)c1cccnc1)c1nnc(-c2ccccn2)s1	-98*
